A number with no mark means an inactive call. How the calls were made is not given here.
Each compound was assayed on HIV-1 nucleocapsid protein NCp7 (binding to TG oligonucleotide) (assay: HIV Nucleocapsid (AID 346;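 further: potency is for inhibitors that block NC binding and lower polarization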)). Details: HIV-1 NC / fluorescein-TGTGTGTG probe, fluorescence polarization.
Summary of the method: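 NCp7 100 nM + fluorescein TG4xF 10 nM; Hepes pH 7.5/250mM NaCl/1uM ZnCl2/0.004% PEG 20000; 1 hr RT; FP, 45 s exposure; oligo-only wells as negative control.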
With `O=c1cnc2cnc(Oc3ccccc3)nc2n1Cc1ccc(F)cc1` the Potency was greater than 20 µM.
With `O=c1c(CCc2ccccc2)nc2cnc(N3CCOCC3)nc2n1-c1ccccc1` the Potency was greater than 20 µM.
Compound `CN(C)Cc1ccccc1-c1cc(N(C)Cc2ccco2)ncn1` has a Potency greater than 20 µM.
Compound `Cc1cnc(CNc2ncncc2-c2ccccc2C#N)cn1` has a Potency greater than 20 µM.
In the case of `COc1ccccc1CNc1ncncc1-c1ccccc1OC`, the Potency is reported as greater than 20 µM.
Work on `FC(F)(F)c1ccccc1-c1cncnc1NCc1cccnc1` yielded a Potency greater than 20 µM.
In the case of `COc1ccc2[nH]cc(CCNc3ncnc4ccc(-c5cccnc5)cc34)c2c1`, the Potency is reported as greater than 20 µM.
`COc1ccc(NC(=O)N2CCC3(CC2)CCN(C(=O)c2cnccn2)CC3)cc1` showed a Potency greater than 20 µM.
With `COCCn1c(=O)c(-c2ccc(F)cc2)nc2cnc(N(C)C)nc21` the Potency was greater than 20 µM.
`Cc1noc(C)c1-c1cc(NC2CC2)ncn1` gave a Potency greater than 20 µM.

— PubChem BioAssay (NCATS)
Potency means the concentration at half of the fitted maximal effect.
